The campaign covered roughly 360,000 compounds. About 350 (0.097%) were called active. No stated cut-off is given here; in the data, active means inhibition above about 16% (passing the limit was not always enough); inconclusive means no clear call, values can overlap the other calls; inactive means below that. The entries come from a sample that favours actives as a whole.
What follows are molecules tested on UDP-N-acetylbacillosamine N-acetyltransferase PglD (Campylobacter jejuni) (assay: blockers of PglD enzyme activity – biochemical, DTNB colorimetric, single point, primary screen (AID 602405)). Conditions: purified PglD enzyme, DTNB colorimetric CoA detection; at 12.5 µM; stronger effect = higher value.

inhibition, inactive:
COc1ccc(CNC(=O)CN2C(=O)c3ccccc3S2(=O)=O)cc1 -2.12%
CC(=O)N(C)C[C@H]1Oc2cc(C#CCN(C)C)ccc2S(=O)(=O)N([C@H](C)CO)C[C@H]1C -4.02%
CNC(=O)C[C@H]1CC[C@H]2[C@H](COc3ccc(NC(=O)Nc4cccc(C)c4)cc3C(=O)N2C)O1 -0.336%
COc1ccc(NC(=O)CN(C)C(=O)c2ccc(COc3ccccc3)o2)cc1 -2.65%
O=C(c1ccc(F)cc1)N1CCCCN2[C@@H](CO)[C@H](c3ccc(-c4ccccc4)cc3)[C@@H]2C1 1.69%
O=C(CC1CC1)Nc1ccc2c(c1)[C@@H]1C[C@@H](CC(=O)NC3CCCCC3)O[C@@H](CO)[C@@H]1O2 0.63%
CCC(=O)Nc1ccc2c(c1)C(=O)N(C)C[C@@H](OC)[C@H](C)CN(Cc1ccccc1C(=O)O)[C@@H](C)CO2 1.3%
O=C(Nc1ccccc1F)N1C[C@H]2[C@@H](c3ccccc31)[C@@H](CO)N2C(=O)Cc1cccnc1 5.55%
Cc1csc(SCC(=O)Nc2ccc(C)c(S(=O)(=O)N(C)C)c2)n1 3.71%
CC(C)CC#Cc1ccc2c(c1)O[C@H](CN(C)C(=O)CC1CC1)[C@@H](C)CN([C@@H](C)CO)S2(=O)=O 0.792%
CN(C)Cc1cn(CC[C@H]2CC[C@H](NC(=O)Nc3ccccc3F)[C@@H](CO)O2)nn1 -0.499%
CC(C)CCC(C)NC(=O)c1ccc2nccnc2c1 (stereo not given) -0.116%
O=C([C@H]1[C@H](CO)[C@H]2Cn3c(cccc3=O)[C@@H]1N2Cc1cocn1)N1CCCCC1 -0.522%
CN(C)C(=O)c1cccc(-c2ccc3c(c2)[C@@H]2[C@@H](CCN2Cc2nccs2)[C@@H](CO)N3)c1 0.288%
C[C@H](CO)N1C[C@H](C)[C@H](CN(C)C(=O)Nc2ccc(C(F)(F)F)cc2)Oc2ccc(N(C)C)cc2CC1=O 1.24%
C[C@H](CO)N1C[C@H](C)[C@@H](CN(C)Cc2ccc3c(c2)OCO3)Oc2c(NC(=O)C3CCOCC3)cccc2C1=O -0.262%
CCN(CC(=O)Nc1ccc(C)c(S(=O)(=O)N(C)C)c1)Cc1ccccc1 -3.38%
COc1ccc(S(=O)(=O)N(C)C[C@H]2OCCCC[C@H](C)Oc3ccc(NC(=O)Nc4ccc(F)cc4)cc3C(=O)N([C@@H](C)CO)C[C@H]2C)cc1 -0.001%
Cc1ccc(S(=O)(=O)NCCC(=O)NCc2ccc(Cl)cc2)cc1C -81.7%
C/C=C/c1ccc2c(c1)O[C@@H](CN(C)C(=O)C1CCOCC1)[C@H](C)CN([C@H](C)CO)S2(=O)=O -2.4%
O=C(COc1ccc(Br)cc1)OCC(=O)c1ccc[nH]1 0.716%
C[C@@H]1CN([C@@H](C)CO)S(=O)(=O)c2ccc(C#Cc3cccnc3)cc2O[C@@H]1CN(C)C(=O)CN(C)C 0.034%
COCC(=O)Nc1ccc2c(c1)OC[C@H](C)N(C)C[C@@H](C)[C@@H](OC)CN(C)C2=O -0.767%
O=C(N[C@H]1C=C[C@@H](CC(=O)N2CCN(c3ccccc3)CC2)O[C@@H]1CO)c1ccncc1 1.58%
Cc1ccc(S(=O)(=O)N(C)C[C@H]2Oc3c(NC(=O)c4ccc(-c5nccs5)cc4)cccc3C(=O)N([C@H](C)CO)C[C@H]2C)cc1 -3.77%
C[C@H]1CN([C@@H](C)CO)C(=O)c2cc(-c3cccc(F)c3)cnc2O[C@@H]1CN(C)Cc1cncnc1 4.73%
CCCNC(=O)C[C@@H]1C[C@@H]2c3cc(N(C)C)ccc3O[C@@H]2[C@H](CO)O1 -5.6%
O=C(C[C@H]1C=C[C@H](NC(=O)Nc2cc(F)ccc2F)[C@H](CO)O1)Nc1ccccc1 -2.58%
COc1cccc(NC(=O)N(C)C[C@H]2Oc3ncc(C4=CCCCC4)cc3C(=O)N([C@H](C)CO)C[C@H]2C)c1 10.3%
CN(C)CC#Cc1ccc([C@H]2[C@H](CO)N3CCCCN(CC4CC4)C[C@@H]23)cc1 0.034%
CC(C)NC(=O)N1[C@@H]2CN(C(=O)Nc3ccc(F)cc3)c3ccccc3[C@@H]2[C@@H]1CO 2.48%
CC(=O)Nc1ccc(NC(=O)CCCNC(=O)c2ccc(Cl)cc2)cc1 -4.6%
O=C(NCCS(=O)(=O)NCc1ccc(Cl)cc1)c1ccccc1 0.839%
C[C@@H]1CN([C@@H](C)CO)C(=O)c2cc(NS(C)(=O)=O)ccc2O[C@@H](C)CCCCO[C@@H]1CN(C)C(=O)c1ccccc1 2.15%
CN1C(=O)c2cc(NC(=O)C3CC3)ccc2OC[C@@H]2O[C@H](CC(=O)NCC3CCCCC3)CC[C@@H]21 0.676%
CCC(=O)Nc1ccc2c(c1)C(=O)N(C)C[C@@H](OC)[C@@H](C)CN(Cc1ccccc1OC)[C@H](C)CO2 0.2%
CO[C@@H]1CN(C)C(=O)c2cc(NC(=O)C3CC3)ccc2OC[C@H](C)N(Cc2ccc(F)cc2)C[C@@H]1C -0.858%
CC=Cc1ccc2n(c1=O)C[C@H]1[C@H](CO)[C@@H](C(=O)NCc3ccncc3)N(Cc3cncnc3)[C@@H]21 (mixture of isomers) -1.52%
COc1ccc(S(=O)(=O)Nc2ccc3c(c2)C(=O)N([C@H](C)CO)C[C@@H](C)[C@H](CN(C)S(=O)(=O)c2ccc(C)cc2)O3)cc1 4.85%
CN1C(=O)c2cc(NC(=O)C3CCCCC3)ccc2OC[C@H]2O[C@@H](CC(=O)NC3CCCC3)CC[C@@H]21 -4.23%

Reference: PubChem BioAssay AID602405 (Broad Institute, 2012)
